According to PubChem BioAssay (EPA / NIEHS):
Inconclusive results are not listed. Calls of active or inactive are those of the source. The calls were made as follows: active = hit-call score of the fitted dose curve at least 0.9, where 1 is the maximum; inconclusive = response in the unintended direction; inactive = score below 0.9.

Each molecule was assayed against Muscarinic acetylcholine receptor M2 (Homo sapiens) (UniProt P08172) (assay: NVS_GPCR_hM2: NovaScreen (NVS) G Protein-Coupled Receptor Assay for human Muscarinic, M2 Receptor (AID 2283273)).
Outline: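 Radioligand competition binding, cell-free, receptor from CHO; 1 h incubation; scintillation detection. Primary testing at 25 uM in duplicate.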

Sequence of Muscarinic acetylcholine receptor M2 (Homo sapiens) (P08172 whole entry, looked up): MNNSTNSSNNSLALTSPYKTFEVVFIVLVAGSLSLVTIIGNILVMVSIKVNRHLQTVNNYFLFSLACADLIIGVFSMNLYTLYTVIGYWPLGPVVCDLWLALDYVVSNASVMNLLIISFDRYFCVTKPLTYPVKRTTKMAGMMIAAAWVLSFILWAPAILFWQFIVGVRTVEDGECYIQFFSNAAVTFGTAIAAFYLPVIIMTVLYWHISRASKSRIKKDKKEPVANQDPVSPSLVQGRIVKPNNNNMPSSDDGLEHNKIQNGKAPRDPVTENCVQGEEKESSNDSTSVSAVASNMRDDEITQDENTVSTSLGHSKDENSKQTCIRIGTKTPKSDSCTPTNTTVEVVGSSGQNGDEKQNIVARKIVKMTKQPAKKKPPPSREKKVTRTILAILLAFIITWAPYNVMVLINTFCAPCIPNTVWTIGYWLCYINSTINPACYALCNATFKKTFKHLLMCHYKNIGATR

| Compound | AC50 | outcome |
| --- | --- | --- |
| CNC[C@H](O)c1cccc(O)c1 | 29.7 µM (active) |  |
| CN(CCOc1ccc(CC2SC(=O)NC2=O)cc1)c1ccccn1 (stereo not drawn) | 13.2 µM (active) |  |
| Nc1cc(N)cc(C(=O)O)c1 | 38.1 µM (active) |  |
| COC(=O)OC |  | inactive |

The molecules below were run against human Thromboxane A2 Receptor (TXA2), TBXA2R (gene 6915) (UniProt P21731) (assay: NVS_GPCR_hTXA2: NovaScreen (NVS) G Protein-Coupled Receptor Assay for human Thromboxane A2 Receptor (TXA2) (AID 2283282);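 also: actives reduce bound radioligand signal relative to DMSO baseline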).
Outline: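 Human platelet membranes tested for radioligand displacement by filtration and scintillation counting 1 h post-dose. Screened in duplicate at 25 uM; activity fitted as signal loss relative to DMSO.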

Sequence of human Thromboxane A2 Receptor (TXA2), TBXA2R (gene 6915) (P21731 whole entry, looked up): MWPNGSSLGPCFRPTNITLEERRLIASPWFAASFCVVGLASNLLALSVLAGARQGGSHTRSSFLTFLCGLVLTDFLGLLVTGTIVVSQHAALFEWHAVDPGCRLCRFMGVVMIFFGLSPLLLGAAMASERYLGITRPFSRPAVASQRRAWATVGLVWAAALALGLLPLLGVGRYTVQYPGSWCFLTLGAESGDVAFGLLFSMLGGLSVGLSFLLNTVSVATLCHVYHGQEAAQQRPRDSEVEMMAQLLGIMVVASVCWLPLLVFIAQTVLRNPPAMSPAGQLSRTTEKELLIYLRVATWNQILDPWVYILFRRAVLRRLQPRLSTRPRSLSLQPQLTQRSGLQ

| Compound | outcome | AC50 |
| --- | --- | --- |
| CCCCCCCCCC=O | inactive |  |
| BrC1CCC(Br)C(Br)CCC(Br)C(Br)CCC1Br (stereo not drawn) |  | 11.1 µM (active) |
| O=C1CCc2ccccc2O1 | inactive |  |
| CN(CCOc1ccc(CC2SC(=O)NC2=O)cc1)c1ccccn1 (stereo not drawn) |  | 1.45 µM (active) |
| CCCCOCCOCCOCCOCCO | inactive |  |
| CCCCCCCCC=O | inactive |  |

These molecules were tested against rat Thyrotropin Releasing Hormone Receptor (TRH), Trhr (gene 25570) (UniProt Q01717) (assay: NVS_GPCR_rTRH: NovaScreen (NVS) G Protein-Coupled Receptor Assay for rat Thyrotropin Releasing Hormone Receptor (TRH) (AID 2283329);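 also: hit means lower bound tracer signal versus DMSO baseline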).
Outline: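 Rat forebrain membranes; radioligand displacement at TRH receptor by filter-based scintillation counting, read 4 h after dosing. Duplicate single-point screen at 25 uM, actives rerun in concentration series; loss of signal relative to DMSO.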

Sequence of rat Thyrotropin Releasing Hormone Receptor (TRH), Trhr (gene 25570) (Q01717 whole entry, looked up): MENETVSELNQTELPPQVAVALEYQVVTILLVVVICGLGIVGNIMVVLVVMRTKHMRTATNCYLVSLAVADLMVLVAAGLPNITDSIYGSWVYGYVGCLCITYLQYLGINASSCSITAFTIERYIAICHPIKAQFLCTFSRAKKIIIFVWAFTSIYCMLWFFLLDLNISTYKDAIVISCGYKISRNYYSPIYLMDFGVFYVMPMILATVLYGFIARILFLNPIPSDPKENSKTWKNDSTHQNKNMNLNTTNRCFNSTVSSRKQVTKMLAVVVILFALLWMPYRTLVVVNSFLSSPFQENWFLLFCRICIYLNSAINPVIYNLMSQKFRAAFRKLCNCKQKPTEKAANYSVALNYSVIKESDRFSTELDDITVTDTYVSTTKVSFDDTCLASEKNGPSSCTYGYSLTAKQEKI

| Compound | outcome |
| --- | --- |
| C[Si](O[Si](C)(C)C)O[Si](C)(C)C | inactive |
| CC(C)(C#N)c1cc(Cn2cncn2)cc(C(C)(C)C#N)c1 | inactive |
| OCCN1CCNCC1 | inactive |
| CCCC/C=C\CCCCCCCCCC=O | inactive |
| CCCCCCCCCCCCN | inactive |
| C=CCOc1nc(OCC=C)nc(OCC=C)n1 | inactive |
| NCCCN1CCOCC1 | inactive |
| O=C(Cl)c1cccc(C(=O)Cl)c1 | inactive |
| O=C(O)c1ccc(C(=O)O)cc1 | inactive |
| CN(C)CCCN | inactive |
| C=C(C)C(=O)O | inactive |
| CC1=CC(=O)NS(=O)(=O)O1 | inactive |
| CC1(C)[C@@H]2CC[C@@]1(C)[C@H](O)C2 | inactive |
